Assay [1] can be described thus: BSK_hDFCGF_Proliferation: Cell Proliferation Assessment in the BioMAP Diversity Plus: hDFCGF Assay (AID 2283059).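 Further: curves fitted for both rise and fall of signal versus DMSO baseline.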 To be noted: primary human foreskin fibroblasts. The gist of the method:
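Primary human foreskin fibroblasts, sub-confluent; […]; 10% TCA fix, 0.1% SRB stain, A560 total protein. Gain/loss fitted bidirectionally vs DMSO control.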

A short description of assay [2]: BSK_hDFCGF_SRB: Viability Assessment in the BioMAP Diversity Plus: hDFCGF Assay (AID 2283061).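 Further: cells exposed to compound for 24 h before the read.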 To be noted: primary human foreskin fibroblasts. The essentials: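 Human foreskin primary fibroblasts were treated with compound and assessed 24 h after dosing. Total protein was measured by sulforhodamine B staining (0.1% SRB after 10% TCA fixation, 560 nm read) as a cytotoxicity marker, with bidirectional fitting against DMSO baseline.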

Read-out in assay [3]: TIMP metallopeptidase inhibitor 1 (TIMP1), TIMP1 (gene 7076)
The assay is described as follows: BSK_hDFCGF_TIMP1: BioMAP Diversity Plus: hDFCGF Assay for TIMP metallopeptidase inhibitor 1 (TIMP1) Biomarker Activity (AID 2283062). The conditions noted are these: primary human foreskin fibroblasts; actives raise or lower the signal. The gist of the method:
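Primary human foreskin fibroblasts in the hDFCGF system were dosed with compound for 24 h, then TIMP-1 was measured by ELISA. Activity was fitted bidirectionally relative to DMSO control; parallel SRB staining assessed cytotoxicity.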

Read-out in assay [4]: Vascular cell adhesion molecule 1 (VCAM1), VCAM1 (gene 7412)
Kind of assay: BSK_hDFCGF_VCAM1: BioMAP Diversity Plus: hDFCGF Assay for Vascular cell adhesion molecule 1 (VCAM1) Biomarker Activity (AID 2283065).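 On AC50: VCAM-1 protein level quantified by ELISA after 24 h chemical exposure.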 To be noted: primary human foreskin fibroblasts; actives raise or lower the signal. The essentials:
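Primary human foreskin fibroblasts (hDFCGF system) were dosed with chemical and VCAM-1 was measured by ELISA 24 h later. Bidirectional curve fitting used DMSO as negative control and activity baseline.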

Read-out in assay [5]: Plasminogen activator inhibitor-1 (PAI1), SERPINE1 (gene 5054)
The assay is described as follows: BSK_hDFCGF_PAI1: BioMAP Diversity Plus: hDFCGF Assay for Plasminogen activator inhibitor-1 (PAI1) Biomarker Activity (AID 2283066). To be noted: primary human foreskin fibroblasts; actives raise or lower the signal. The gist of the method: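 Human foreskin fibroblasts in the hDFCGF system were dosed with compound for 24 h; PAI-1 was quantified by ELISA. Bidirectional curve fitting used DMSO as negative control and baseline.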

Read-out in assay [6]: Intercellular Adhesion Molecule 1 (ICAM1), ICAM1 (gene 3383)
The assay is described as follows: BSK_KF3CT_ICAM1: BioMAP Diversity Plus: KF3CT Assay for Intercellular Adhesion Molecule 1 (ICAM1) Biomarker Activity (AID 2283067). The conditions noted are these: primary human keratinocytes with fibroblasts; actives raise or lower the signal. The gist of the method:
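Human keratinocyte plus foreskin fibroblast primary co-culture was exposed to chemical for 24 h. ICAM-1 was then quantified by ELISA, and the data were fit bidirectionally against DMSO as the negative control and baseline.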

Read-out in assay [7]: Interferon-gamma inducible Protein 10 (IP10), CXCL10 (gene 3627)
Kind of assay: BSK_KF3CT_IP10: BioMAP Diversity Plus: KF3CT Assay for Interferon-gamma inducible Protein 10 (IP10) Biomarker Activity (AID 2283068). To be noted: primary human keratinocytes with fibroblasts; actives raise or lower the signal. The essentials: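 In a primary skin co-culture of keratinocytes and fibroblasts, IP-10 is quantified by ELISA at 24 h after dosing. SRB staining of parallel wells monitors overt toxicity. Curves are fitted both directions against DMSO.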

Assay [8] is described as follows: BSK_KF3CT_SRB: Viability Assessment in the BioMAP Diversity Plus: KF3CT Assay (AID 2283069).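 Further: fitted for both signal gain and loss against DMSO baseline.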 The conditions noted are these: primary human keratinocytes with fibroblasts. The gist of the method: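 Keratinocytes co-cultured with foreskin fibroblasts (human primary); chemical added, 24 h; fix 10% TCA, stain 0.1% SRB, A560. Bidirectional fit vs DMSO.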
Read-out in assay [9]: Interleukin-1 alpha (IL1a), IL1A (gene 3552)
Kind of assay: BSK_KF3CT_IL1a: BioMAP Diversity Plus: KF3CT Assay for Interleukin-1 alpha (IL1a) Biomarker Activity (AID 2283070). To be noted: primary human keratinocytes with fibroblasts; actives raise or lower the signal. The essentials: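 Chemicals were dosed onto co-cultured human keratinocytes and foreskin fibroblasts, IL-1a was quantified by ELISA at 24 h, and activity was fitted in both directions relative to DMSO controls.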

Read-out in assay [10]: TIMP metallopeptidase inhibitor 2 (TIMP2), TIMP2 (gene 7077)
The assay is described as follows: BSK_KF3CT_TIMP2: BioMAP Diversity Plus: KF3CT Assay for TIMP metallopeptidase inhibitor 2 (TIMP2) Biomarker Activity (AID 2283071). The conditions noted are these: primary human keratinocytes with fibroblasts; actives raise or lower the signal. The essentials:
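Human primary keratinocyte/foreskin fibroblast co-culture dosed with chemical and sampled at 24 h. TIMP-2 levels quantified by ELISA; bidirectional fitting against DMSO negative control as baseline.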

Read-out in assay [11]: C-C motif chemokine 2 (Homo sapiens) (UniProt P13500)
Kind of assay: BSK_KF3CT_MCP1: BioMAP Diversity Plus: KF3CT Assay for Monocyte Chemoattractant Protein 1 (MCP1/CCL2) Biomarker Activity (AID 2283073). To be noted: primary human keratinocytes with fibroblasts; actives raise or lower the signal. The gist of the method: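 Human keratinocyte plus foreskin fibroblast primary co-culture exposed to chemical for 24 h. MCP-1 levels measured by ELISA. Bidirectional curve fitting relative to DMSO negative control as baseline.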

Read-out in assay [12]: Matrix Metallopeptidase 9 (MMP9), MMP9 (gene 4318)
The assay is described as follows: BSK_KF3CT_MMP9: BioMAP Diversity Plus: KF3CT Assay for Matrix Metallopeptidase 9 (MMP9) Biomarker Activity (AID 2283074).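 On AC50: MMP9 protein level quantified by ELISA in the co-culture.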 To be noted: primary human keratinocytes with fibroblasts; actives raise or lower the signal. The gist of the method: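 Human keratinocyte/foreskin fibroblast co-culture; compound added; 24 h; MMP-9 by ELISA; bidirectional fit vs DMSO baseline.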

Read-out in assay [13]: urokinase plasminogen activator (uPA), PLAU (gene 5328)
Kind of assay: BSK_KF3CT_uPA: BioMAP Diversity Plus: KF3CT Assay for urokinase plasminogen activator (uPA) Biomarker Activity (AID 2283075). The conditions noted are these: primary human keratinocytes with fibroblasts; actives raise or lower the signal. The gist of the method: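 ELISA readout of uPA, analyzed for signal gain or loss relative to DMSO, from a human primary keratinocyte–foreskin fibroblast co-culture measured 24 h after chemical treatment.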

Read-out in assay [14]: E-selectin (Homo sapiens) (UniProt P16581)
Kind of assay: BSK_LPS_Eselectin: BioMAP Diversity Plus: LPS Assay for Eselectin Biomarker Activity (AID 2283077). The conditions noted are these: primary human HUVEC with PBMC; actives raise or lower the signal. The essentials: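 Human umbilical vein endothelial cells co-cultured with peripheral blood mononuclear cells under LPS stimulation; E-selectin measured by ELISA 24 h after chemical dosing. Activity fitted bidirectionally against DMSO as negative control and baseline.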

Read-out in assay [15]: Interleukin-8 (IL8), CXCL8 (gene 3576)
The assay is described as follows: BSK_LPS_IL8: BioMAP Diversity Plus: LPS Assay for Interleukin-8 (IL8) Biomarker Activity (AID 2283078). To be noted: primary human HUVEC with PBMC; actives raise or lower the signal. The gist of the method:
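Human umbilical vein endothelial cells co-cultured with PBMC were stimulated with LPS; IL-8 levels were measured by ELISA 24 h after chemical dosing. Activity was fitted bidirectionally against DMSO as negative control and baseline.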

Assay [16] in a line: BSK_LPS_SRB: Viability Assessment in the BioMAP Diversity Plus: LPS Assay (AID 2283079).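 Further: total protein by sulforhodamine B absorbance as a cytotoxicity measure; measured one day after compound addition; fitted in both directions against DMSO so loss or gain of signal counts.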 The conditions noted are these: primary human HUVEC with PBMC. The gist of the method:
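Human umbilical vein endothelial cells co-cultured with PBMC (LPS system) were dosed for 24 h. Total protein was stained with 0.1% sulforhodamine B after 10% TCA fixation, read at 560 nm, and fitted bidirectionally against DMSO baseline.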

Read-out in assay [17]: Monocyte Chemoattractant Protein-1 (MCP1), CCL2 (gene 6347)
The assay is described as follows: BSK_LPS_MCP1: BioMAP Diversity Plus: LPS Assay for Monocyte Chemoattractant Protein-1 (MCP1) Biomarker Activity (AID 2283081).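 On AC50: secreted MCP-1 protein quantified by ELISA in culture supernatant.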 To be noted: primary human HUVEC with PBMC; actives raise or lower the signal. The gist of the method: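 HUVEC plus PBMC co-culture (human primary cells, LPS system) exposed to test chemical for 24 h; MCP-1 measured by ELISA. Bidirectional curve fitting against DMSO baseline; parallel SRB total-protein staining flags overt cytotoxicity.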

Assay [18] is described as follows: BSK_LPS_PGE2: BioMAP Diversity Plus: LPS Assay for Prostaglandin E2 (PGE2) Biomarker Activity (AID 2283082). The conditions noted are these: primary human HUVEC with PBMC; actives raise or lower the signal. The essentials:
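HUVEC plus PBMC co-culture stimulated with LPS; secreted PGE2 quantified by ELISA 24 h after chemical dosing. Activity fitted bidirectionally against DMSO as negative control and baseline; parallel SRB total-protein staining served as cytotoxicity check.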

Read-out in assay [19]: Macrophage colony-stimulating factor (MCSF), CSF1 (gene 1435)
The assay is described as follows: BSK_LPS_MCSF: BioMAP Diversity Plus: LPS Assay for Macrophage colony-stimulating factor (MCSF) Biomarker Activity (AID 2283083). The conditions noted are these: primary human HUVEC with PBMC; actives raise or lower the signal. The gist of the method: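 Human umbilical vein endothelial cells co-cultured with peripheral blood mononuclear cells were exposed to compound for 24 h. M-CSF levels were measured by ELISA, and bidirectional curve fitting used DMSO as the negative control and baseline.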

Read-out in assay [20]: Tissue Factor, F3 (gene 2152)
The assay is described as follows: BSK_LPS_TissueFactor: BioMAP Diversity Plus: LPS Assay for Tissue Factor Biomarker Activity (AID 2283084). The conditions noted are these: primary human HUVEC with PBMC; actives raise or lower the signal. The essentials: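 Human umbilical vein endothelial cells co-cultured with peripheral blood mononuclear cells were dosed and stimulated with LPS. Cell-surface CD142 was quantified by ELISA at 24 h. Activity was fitted bidirectionally against DMSO baseline.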

Activity calls are given as the source filed them. How the source made its calls: active means hit-call score of the fitted dose curve at least 0.9, where 1 is the maximum; inactive means score below 0.9.

Chain of E-selectin (Homo sapiens) (P16581 whole entry, looked up): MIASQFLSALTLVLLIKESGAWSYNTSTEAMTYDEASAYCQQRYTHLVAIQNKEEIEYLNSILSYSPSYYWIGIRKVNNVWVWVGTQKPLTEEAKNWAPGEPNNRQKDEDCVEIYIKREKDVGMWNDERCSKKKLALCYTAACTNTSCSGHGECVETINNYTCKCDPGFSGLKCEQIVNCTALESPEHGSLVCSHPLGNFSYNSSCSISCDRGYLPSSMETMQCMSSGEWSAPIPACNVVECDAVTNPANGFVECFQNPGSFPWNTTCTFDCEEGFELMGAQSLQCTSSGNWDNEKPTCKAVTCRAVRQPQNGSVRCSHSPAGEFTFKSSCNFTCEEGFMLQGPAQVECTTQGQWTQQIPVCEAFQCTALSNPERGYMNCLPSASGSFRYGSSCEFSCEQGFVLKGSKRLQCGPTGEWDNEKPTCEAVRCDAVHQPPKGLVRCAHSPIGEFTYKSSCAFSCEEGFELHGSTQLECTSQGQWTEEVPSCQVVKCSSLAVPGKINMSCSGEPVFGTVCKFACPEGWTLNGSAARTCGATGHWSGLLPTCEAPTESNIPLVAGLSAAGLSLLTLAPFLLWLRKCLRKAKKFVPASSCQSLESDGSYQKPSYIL

For the compound `CN(C)c1ccc(C(c2ccccc2)c2ccc(N(C)C)cc2)cc1`, the half-maximal activity concentration (AC50) – broadly, the concentration at which the activity in the assay is half-maximal – in [1] was 3.87 µM (active); in assay [12], 13.6 µM (active); in [14], 15.6 µM (active); in assay [15], 15.2 µM (active); in assay [16] it was 12.5 µM (active); in assay [17] it was 13.2 µM (active). Besides, the AC50 in assay [19] was 8.45 µM (active). The result in [2], in [3], in assay [4], in [5], in assay [6] and in assay [7] was inactive. Also, the outcome in [8], in [9], in assay [10], in [11], in [13] and in [18] was inactive. The result in assay [20] was inactive.
Turning to `Cc1cccnc1`, the result in assay [1], in assay [2], in assay [3], in assay [4], in assay [5] and in [6] was inactive. Further, the outcome in assay [7], in [8], in assay [9], in [10], in [11] and in assay [12] was inactive. Moreover, the outcome in assay [13], in assay [14], in assay [15], in [16], in assay [17] and in [18] was inactive. In addition, the outcome in assay [19] and in [20] was inactive.
For the compound `Cc1cc(-n2nc3ccc(Cl)cc3n2)c(O)c(C(C)(C)C)c1`, the result in assay [1], in assay [2], in assay [3], in assay [4], in assay [5] and in [6] was inactive. The outcome in assay [7], in assay [8], in assay [9], in [10], in assay [11] and in [12] was inactive. The outcome in assay [13], in assay [14], in [15], in assay [16], in assay [17] and in assay [18] was inactive. Besides, the outcome in [19] and in assay [20] was inactive.
Take `CCCCCCCCCCC1CO1` (stereo not given): the half-maximal activity concentration (AC50) was 20 µM (active) in [1]; 27.6 µM (active) in assay [2]; 20 µM (active) in [3]; 25.7 µM (active) in assay [4]; 20 µM (active) in assay [5]; 29.3 µM (active) in [6]. For the same compound, the half-maximal activity concentration (AC50) in assay [7] is 4.61 µM (active); in assay [8], 33.4 µM (active); in [9] it was 25.3 µM (active); in assay [10] it was 24.2 µM (active); in assay [11], 20 µM (active); in [12], 36.1 µM (active). Also, the half-maximal activity concentration (AC50) in assay [13] is 28 µM (active); in assay [14] it was 36.1 µM (active); in assay [15], 37.5 µM (active); in assay [16], 20 µM (active); in assay [17], 31.7 µM (active); in assay [19], 31.6 µM (active). Moreover, the AC50 in assay [20] was 38.5 µM (active). In addition, the outcome in assay [18] was inactive.

The values are drawn from PubChem BioAssay (EPA / NIEHS).
